Measurements from the supplement of paper PMC7156485.

Legend:
Conditions in all cases: concentration: 10 µM; 24 h
[1] = system: HCC1569; assay: cell number relative to DMSO (% of DMSO); higher = more cells (less growth inhibition / toxicity)
How it was run: (§1)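 HCC1569 and TDF cells were seeded at 800 per well in 384-well plates in RPMI with 10% FBS and treated with compounds at 10 µM for 24 h at 37 °C, in triplicate. After fixation in 3.7% formaldehyde, cells were stained with a rabbit anti-H1.0 antibody, an AlexaFluor 647 secondary and DAPI, and six fields per well were imaged at ×10. H1.0 nuclear intensity or cell number is given as percent of the plate control, using the median of replicates, with HCC1569 values smoothed for positional effects.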

[2] = system: TDF; assay: as above
How it was run: as §1

[3] = system: TDF; assay: H1.0 immunofluorescence intensity relative to DMSO (% of DMSO); higher = stronger H1.0 induction, active = 120 or more
How it was run: as §1

[4] = system: HCC1569; assay: H1.0 immunofluorescence intensity relative to DMSO (% of DMSO); higher = stronger H1.0 induction, active = 140 or more
How it was run: as §1
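Wherever H1.0 immunofluorescence intensity relative to DMSO is given: TDF is a line of transformed human dermal fibroblasts of mesenchymal origin.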
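Wherever cell number relative to DMSO is given: TDF denotes transformed human dermal fibroblasts of mesenchymal origin.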

SMILES | cell number [1] | cell number [2] | H1.0 immunofluorescence intensity [3] | H1.0 immunofluorescence intensity [4]
CC1(C)C(=O)N(CCN2CCC(C(=O)c3ccc(F)cc3)CC2)c2ccccc21.Cl [LY-310,762 hydrochloride] | 101 | 94.5 | 94.2 (inactive) | 95.7 (inactive)
C=CCc1ccccc1OCC(O)CNC(C)C.Cl (stereo not drawn) [Alprenolol.HCl] | 102 | 105 | 90.6 (inactive) | 102 (inactive)
CCCCC(C)(O)CC=CC1C(O)CC(=O)C1CCCCCCC(=O)OC (stereo not drawn) [Misoprostol] | 106 | 107 | 93.2 (inactive) | 108 (inactive)
OCC1OC(O)C(Cl)C(O)C1O [2-Chloro-2-deoxy-D-glucose] | 104 | 101 | 101 (inactive) | 92 (inactive)
COc1ccccc1CNCCCCCCNCCCCCCCCNCCCCCCNCc1ccccc1OC.Cl.Cl.Cl.Cl [Methoctramine tetrahydrochloride] | 104 | 87.6 | 103 (inactive) | 98 (inactive)
O=C(O)C=Cc1ccc(Cn2ccnc2)cc1 [Ozagrel] | 100 | 101 | 93.8 (inactive) | 104 (inactive)
CCN1CCCC1CNC(=O)c1c(OC)ccc(I)c1O (stereo not drawn) | 106 | 91 | 96.7 (inactive) | 88.1 (inactive)
CCCCCCCCCCCC=CCC=CCCCC(=O)O [Eicosa-5,8-dienoic acid (20:2 n-12)] | 101 | 99.6 | 96.8 (inactive) | 105 (inactive)
CC1OC(OC2C(Oc3cc(O)c4c(=O)c(O)c(-c5ccc(O)cc5)oc4c3)OC(CO)C(O)C2O)C(O)C(O)C1O (stereo not drawn) [Kaempferol-7-neohesperidoside] | 98.8 | 99.4 | 95.8 (inactive) | 87.9 (inactive)
Nc1nc(=O)c2nc(Br)n(C3OC4COP(=O)([O-])OC4C3O)c2[nH]1.[Na+] (stereo not drawn) [8-Bromo-cGMP sodium] | 101 | 100 | 93.4 (inactive) | 92.8 (inactive)
Cc1nn(C)c2nc(NNC(=O)Nc3cc(Cl)nc(Cl)c3)cc(C(C)C)c12 | 66 | 12.8 | 170 (active) | 140 (active)
COC(=O)c1sccc1S(=O)(=O)Nc1ccc(Nc2ccccc2)cc1OC | 99.7 | 92.5 | 88.2 (inactive) | 112 (inactive)
